This note sets out measurements from PubChem BioAssay (NCI).

Among the test systems are HCT-15 colon; HT29 colon; SNB-75 CNS; SNB-19 CNS; U251 CNS; PC-3 prostate; SK-MEL-5 melanoma; UACC-62 melanoma; LOX IMVI melanoma; SK-MEL-28 melanoma; SK-MEL-2 melanoma; SN12C renal; UO-31 renal; TK-10 renal; ACHN renal; CAKI-1 renal; A498 renal; CCRF-CEM leukemia; MOLT-4 leukemia; EKVX NSCLC.
What all share (experiment): NCI-60 one-dose screen, 48 h (100 = growth as untreated, 0 = no growth, -100 = all killed)
What all share (details): 10 µM unless noted

Each structure is given as a SMILES string. This is part of a sample that, as a whole, favours compounds with a hit. Of some 83,000 tested, about 20% had one in any assay.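 Assay: single dose, 48 h. Readout: percent growth (0 = no net growth; negative = cell death). Active: <10.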 A number with no mark means an inactive call. Activity calls are given as the source filed them.

Turning to `OC1CSSC1Cn1cnc2c(Nc3ccc(OCc4cccc(F)c4)c(Cl)c3)ncnc21` (configuration not stated), the growth was -64% (active) in the experiment on HCT-15 colon; 3.96% (active) with HT29 colon; 54.1% in the experiment on SNB-75 CNS; -49.4% (active) in the experiment with SNB-19 CNS; -26.3% (active) in the experiment on U251 CNS; -69.3% (active) in the experiment on PC-3 prostate. For the same molecule, the growth in the experiment on SK-MEL-5 melanoma was -55.6% (active); in the experiment with UACC-62 melanoma, -68.9% (active); in the experiment with LOX IMVI melanoma it was -82.6% (active); in the experiment on SK-MEL-28 melanoma, -9.14% (active); in the experiment on SK-MEL-2 melanoma, -33.4% (active); in the experiment on SN12C renal, 30.5%. Further, the growth in the experiment with UO-31 renal was 11.9%; in the experiment on TK-10 renal, -5.98% (active); in the experiment on ACHN renal it was 15.6%; in the experiment with CAKI-1 renal, 19.6%; with A498 renal, 69.6%; in the experiment with CCRF-CEM leukemia it was -8.33% (active). Besides, the growth in the experiment with MOLT-4 leukemia was -41.8% (active).
Regarding `Nc1c(Br)cc2c(c1Br)Cc1cc([N+](=O)[O-])ccc1-2`, the growth in the experiment on HCT-15 colon is 104%; with HT29 colon, 110%; in the experiment on SNB-75 CNS it was 75.3%; in the experiment with SNB-19 CNS, 94.5%; in the experiment on U251 CNS, 95.5%; in the experiment with PC-3 prostate, 87.9%. Further, the growth was 91.4% in the experiment on SK-MEL-5 melanoma; 89.1% in the experiment on UACC-62 melanoma; 102% with LOX IMVI melanoma; 113% with SK-MEL-28 melanoma; 109% in the experiment on SK-MEL-2 melanoma; 101% in the experiment on SN12C renal. Moreover, the growth is 79.1% in the experiment on UO-31 renal; 90.6% in the experiment on TK-10 renal; 93.2% with ACHN renal; 98% with CAKI-1 renal; 114% with A498 renal; 95.7% with CCRF-CEM leukemia. For the same molecule, the growth in the experiment on MOLT-4 leukemia was 83.4%.
As for `O=C(NCCN1CCOCC1)OCc1ccc2c(Cl)cc(Cl)c(O)c2n1`, the growth is 19.5% with HCT-15 colon; 108% in the experiment with HT29 colon; 71.2% in the experiment with SNB-75 CNS; 59% in the experiment on SNB-19 CNS; 44.6% in the experiment with U251 CNS; 60% in the experiment on PC-3 prostate. The growth in the experiment with SK-MEL-5 melanoma was 53.8%; in the experiment on UACC-62 melanoma, 59.7%; in the experiment on LOX IMVI melanoma it was 51%; with SK-MEL-28 melanoma it was 71.6%; in the experiment with SK-MEL-2 melanoma, 78.1%; with EKVX NSCLC, 89.6%. Also, the growth in the experiment on UO-31 renal was 25.5%; in the experiment with TK-10 renal it was 96.4%; with ACHN renal, 37.3%; with CAKI-1 renal, 47.1%; in the experiment with A498 renal, 106%; in the experiment on CCRF-CEM leukemia it was 48.3%. Further, in the experiment on MOLT-4 leukemia, the growth was 57.9%.
As for `COc1ccc(-c2nc3ccc(C)cc3c3c2c(=O)n(C)c(=O)n3C)cc1OC`, the growth is 108% in the experiment on HCT-15 colon; 108% in the experiment with HT29 colon; 92.9% with SNB-75 CNS; 98.7% in the experiment with SNB-19 CNS; 96.9% with U251 CNS; 97.5% in the experiment on PC-3 prostate. For the same molecule, the growth in the experiment with SK-MEL-5 melanoma is 103%; in the experiment with UACC-62 melanoma, 89.5%; with LOX IMVI melanoma, 95.6%; in the experiment with SK-MEL-28 melanoma, 112%; in the experiment on SK-MEL-2 melanoma it was 123%; in the experiment on SN12C renal, 98%. For the same molecule, the growth was 106% in the experiment with UO-31 renal; 106% in the experiment with TK-10 renal; 97.7% in the experiment with ACHN renal; 88.4% in the experiment with CAKI-1 renal; 94% in the experiment on A498 renal; 92.3% in the experiment with CCRF-CEM leukemia. Also, the growth in the experiment with MOLT-4 leukemia is 101%.
`CN(C)CCC(=O)C1CC1`: the growth is 106% in the experiment on HCT-15 colon; 99.3% in the experiment on HT29 colon; 102% with SNB-75 CNS; 96% with SNB-19 CNS; 102% in the experiment on U251 CNS; 99.2% in the experiment with PC-3 prostate. Moreover, the growth is 106% with SK-MEL-5 melanoma; 99.2% with UACC-62 melanoma; 99% in the experiment on LOX IMVI melanoma; 107% in the experiment with SK-MEL-28 melanoma; 111% in the experiment on SK-MEL-2 melanoma; 98.9% with SN12C renal. Also, the growth is 75.9% in the experiment on UO-31 renal; 113% with TK-10 renal; 103% in the experiment on ACHN renal; 102% in the experiment with CAKI-1 renal; 106% with A498 renal; 103% in the experiment on CCRF-CEM leukemia. Besides, in the experiment with MOLT-4 leukemia, the growth is 96.9%.
Turning to `Cc1sc2nc(NCCN)[nH]c(=O)c2c1C`, the growth is 92.8% with HCT-15 colon; 95.1% with HT29 colon; 67.4% in the experiment with SNB-75 CNS; 87.5% in the experiment on SNB-19 CNS; 95.9% in the experiment on U251 CNS; 93.3% with PC-3 prostate. Further, the growth is 96% in the experiment on SK-MEL-5 melanoma; 95.4% in the experiment on UACC-62 melanoma; 91.3% in the experiment on LOX IMVI melanoma; 98.4% in the experiment on SK-MEL-28 melanoma; 103% in the experiment with SK-MEL-2 melanoma; 89.6% with EKVX NSCLC. For the same molecule, the growth in the experiment on UO-31 renal is 91.4%; in the experiment with TK-10 renal it was 96.9%; in the experiment with ACHN renal, 91.2%; in the experiment on CAKI-1 renal, 100%; in the experiment with A498 renal, 91.8%; in the experiment on CCRF-CEM leukemia, 117%. Besides, in the experiment with MOLT-4 leukemia, the growth was 106%.
As for `CC1=Nc2cnc(Nc3ccc(N4CCCCC4)cc3)nc2Nc2ccccc21`, the growth with HCT-15 colon was 62.6%; with HT29 colon, 62.5%; in the experiment on SNB-75 CNS it was 86.7%; with SNB-19 CNS, 94.9%; in the experiment on U251 CNS, 83.8%; with PC-3 prostate it was 19.6%. Besides, the growth in the experiment with SK-MEL-5 melanoma is 41.6%; in the experiment on UACC-62 melanoma, 55.2%; with LOX IMVI melanoma, 75.8%; in the experiment on SK-MEL-28 melanoma it was 84.7%; in the experiment on SK-MEL-2 melanoma, 86%; in the experiment on EKVX NSCLC it was 68.8%. The growth was 49.7% with UO-31 renal; 68.1% in the experiment on ACHN renal; 79.3% with CAKI-1 renal; 55.8% in the experiment on A498 renal; 31.5% with CCRF-CEM leukemia; 26.7% with MOLT-4 leukemia.
